Measurements reported in PubChem BioAssay (Tox21).
Results filed as inconclusive are left out. The source made the active and inactive calls. Unless noted, the call rests on the fitted dose curve; in most records, active means well fitted curve in the direction sought with a large enough effect in the repeat runs; inconclusive means weak or mixed curves; inactive means no such curve, though single readings can be large; an effect the other way counts as inactive or inconclusive.

Columns and labels:
[1] = qHTS assay to identify aromatase inhibitors - cell viability counter screen (AID 743084);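 further: cells stimulated with testosterone during compound exposure; nearly all actives have a fitted effect of over 55% in size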
[2] = target: Aryl hydrocarbon receptor (Homo sapiens) (UniProt P35869); assay: qHTS assay to identify small molecule that activate the aryl hydrocarbon receptor (AhR) signaling pathway (AID 743085);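 further: HG2L7.5c1 human HepG2 liver cells with stably integrated DRE-driven firefly reporter; series mostly up to about 70 µM; nearly all actives have a fitted effect of over 15% in size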
In short: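 Reporter assay in engineered HepG2 line HG2L7.5c1, whose plasmid carries twenty dioxin responsive elements upstream of firefly luciferase. Treatment lasted 24 h at 37C; ONE-Glo luminescence gauged induction.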

[3] = qHTS assay to identify small molecule that activate the aryl hydrocarbon receptor (AhR) signaling pathway - cell viability counter screen (AID 743086);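 further: HepG2 liver cells carrying the AhR DRE luciferase reporter; series mostly up to about 70 µM; nearly all actives have a fitted effect of over 45% in size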
In short: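 HepG2-AhR-luc (HG2L7.5c1) cells, 4000/well, were preincubated 5 h at 37C, exposed to compound in qHTS format for 24 hr at 37C, then given CellTiter-Fluor for 30 min; viability was read as fluorescence in the reporter wells.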

[4] = target: Peroxisome proliferator-activated receptor gamma (Homo sapiens) (UniProt P37231); assay: qHTS assay to identify small molecule agonists of the peroxisome proliferator-activated receptor gamma (PPARg) signaling pathway (AID 743094; active means well fitted activation curve with a large enough effect in the signal ratio in the repeat runs, not every such curve was filed as active; the % refers to the signal ratio)
In short: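 HEK293H PPARg-bla cells, 5 h settle at 37C/5% CO2; compound (DMSO) 17 h, 37C; B/G FRET substrate 1 h RT; fluorescence intensity read-out. qHTS format.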

[5] = target: Peroxisome proliferator-activated receptor gamma (Homo sapiens) (UniProt P37231); assay: qHTS assay to identify small molecule antagonists of the peroxisome proliferator-activated receptor gamma (PPARg) signaling pathway (AID 743191; calls by dose curve; further: series mostly up to about 63 µM; nearly all actives have a fitted effect of over 30% in size)
In short: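 GeneBLAzer PPARg UAS-bla HEK293H cells carrying a UAS-driven beta-lactamase reporter were plated at 3000 cells/well, preincubated 5 h at 37C, then given compound for 17 h at 37C; LiveBLAzer B/G FRET substrate was read after 1 h at room temperature.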

[6] = qHTS assay to identify small molecule antagonists of the peroxisome proliferator-activated receptor gamma (PPARg) signaling pathway - cell viability counter screen (AID 743194); further: nearly all actives have a fitted effect of over 55% in size
In short: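 PPARg-UAS-bla HEK293H cells were plated, rested 5 h at 37 C, then treated with compounds plus rosiglitazone (50 nM final) for 17 h at 37 C; viability was then read by CellTiter-Glo luminescence after 30 min at room temperature.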

[7] = qHTS assay for small molecule agonists of the antioxidant response element (ARE) signaling pathway (AID 743202; active means well fitted activation curve with a large enough effect in the signal ratio in the repeat runs, not every such curve was filed as active; the % refers to the signal ratio)
In short: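 Steps: seed ARE-bla HepG2 cells (2,000/well); incubate 5 h at 37 C; add compounds by pin tool; incubate 16 h at 37 C; add FRET substrate; read fluorescence after 2 h at RT.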

[8] = qHTS assay for small molecule activators of the heat shock response signaling pathway - cell viability counter screen (AID 743209); further: nearly all actives have a fitted effect of over 50% in size
In short: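 HSE-bla HeLa; 1500 cells/well; overnight 37 C, 5% CO2; compound 5 h 37 C; LiveBLAzer B/G substrate 2.5 h RT; CellTiter-Glo 30 min RT; luminescence.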

[9] = qHTS assay for small molecule activators of the heat shock response signaling pathway (AID 743210; active means well fitted activation curve with a large enough effect in the signal ratio in the repeat runs, with a control signal flat, not every such curve was filed as active; the % refers to the signal ratio;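 further: HeLa cells with beta-lactamase reporter driven by heat shock elements; series mostly up to about 63 µM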)
In short: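 Activation of heat shock element-controlled beta-lactamase expression is measured in HeLa cells by LiveBLAzer FRET fluorescence, with compound exposure lasting 5 h at 37 C and substrate loading 2.5 h at room temperature.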

[10] = qHTS assay to identify small molecule agonists of the peroxisome proliferator-activated receptor delta (PPARd) signaling pathway - cell viability counter screen (AID 743211); further: nearly all actives have a fitted effect of over 55% in size
In short: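 Multiplexed format: after the 2 h room-temperature LiveBLAzer B/G FRET step, CellTiter-Glo was added to the same wells. Luminescence after 30 min gave cell viability; compound exposure was 17 h at 37C.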

[11] = target: Peroxisome proliferator-activated receptor delta (Homo sapiens) (UniProt Q03181); assay: qHTS assay to identify small molecule agonists of the peroxisome proliferator-activated receptor delta (PPARd) signaling pathway (AID 743212; calls by dose curve)
In short: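 Cells expressing a UAS-driven beta-lactamase reporter (PPARd-bla HEK293H) were given test compounds after a 5 h settle and kept at 37 C. Reporter activity was then measured as FRET fluorescence using LiveBLAzer B/G substrate.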

[12] = qHTS assay to identify small molecule antagonists of the peroxisome proliferator-activated receptor delta (PPARd) signaling pathway - cell viability counter screen (AID 743213); further: nearly all actives have a fitted effect of over 50% in size
In short: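 In this counter screen, HEK293H cells carrying a UAS-beta-lactamase reporter are co-treated with test compounds and 300 nM L165041 (final) for 17 h at 37 C; cell viability is quantified by CellTiter-Glo luminescence.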

[13] = target: Peroxisome proliferator-activated receptor delta (Homo sapiens) (UniProt Q03181); assay: qHTS assay to identify small molecule antagonists of the peroxisome proliferator-activated receptor delta (PPARd) signaling pathway (AID 743215; active means well fitted inhibition curve with a large enough effect in the signal ratio in the repeat runs, not every such curve was filed as active; the % refers to the signal ratio;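 further: cells stimulated with agonist L165041 at 300 nM final during compound exposure; series mostly up to about 62 µM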)
In short: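 HEK293H GeneBLAzer PPARd UAS-bla reporter cells; cpd + L165041 300 nM final, 17 h 37 C; LiveBLAzer B/G FRET substrate 2 h RT; fluorescence intensity read-out. Antagonist mode.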

[14] = qHTS assay to identify small molecule antagonists of the farnesoid-X-receptor (FXR) signaling pathway - cell viability counter screen (AID 743221; active means well fitted cell-killing curve with a large enough effect in the repeat runs, not every such curve was filed as active; further: nearly all actives have a fitted effect of over 50% in size)
In short: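 CellTiter-Glo, 30 min RT, luminescence; same wells as the LiveBLAzer FRET read. Cells: FXR-UAS-bla HEK 293T. Treatment: compound with chenodeoxycholic acid 50 uM final, 16 h at 37 C.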

[15] = target: Vitamin D3 receptor (Homo sapiens) (UniProt P11473); assay: qHTS assay to identify small molecule agonists of the vitamin D receptor (VDR) signaling pathway (AID 743222; calls by dose curve)
In short: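 Beta-lactamase reporter readout (LiveBLAzer B/G FRET, 2 h RT) in VDR-bla cells after 16 h compound treatment at 37C, 5% CO2; cells pre-incubated 4 h before pin transfer of DMSO solutions.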

[16] = target: Vitamin D3 receptor (Homo sapiens) (UniProt P11473); assay: qHTS assay to identify small molecule antagonists of the vitamin D receptor (VDR) signaling pathway (AID 743223; active means well fitted inhibition curve with a large enough effect in the signal ratio in the repeat runs, not every such curve was filed as active; the % refers to the signal ratio)
In short: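 After VDR-bla cells are plated and left 4 h at 37C, DMSO-dissolved compounds and 3 nM (final) calcitriol agonist are added. Incubation continues 16 h at 37C; FRET beta-lactamase substrate then develops 2 h at room temperature.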

[17] = qHTS assay for small molecule agonists of the antioxidant response element (ARE) signaling pathway - cell viability counter screen (AID 743203; calls by dose curve; further: nearly all actives have a fitted effect of over 55% in size)
In short: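 Luminescence read-out (CellTiter-Glo, 30 min at room temperature) measured cell viability in the same wells as the ARE beta-lactamase reporter. HepG2 ARE-bla cells were treated with compounds for 16 hrs at 37C/5% CO2.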

[18] = qHTS assay to identify small molecule agonists of the farnesoid-X-receptor (FXR) signaling pathway - cell viability counter screen (AID 743218); further: nearly all actives have a fitted effect of over 45% in size
In short: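 Luminescence from CellTiter-Glo, read after 30 min at RT, reports viability of GeneBLAzer FXR-UAS-bla HEK 293T cells treated 16 h with compounds in the wells used for the beta-lactamase reporter.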

[19] = target: Bile acid receptor (Homo sapiens) (UniProt Q96RI1); assay: qHTS assay to identify small molecule antagonists of the farnesoid-X-receptor (FXR) signaling pathway (AID 743217; active means well fitted inhibition curve with a large enough effect in the signal ratio in the repeat runs, not every such curve was filed as active; the % refers to the signal ratio)
In short: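 Read-out: beta-lactamase FRET fluorescence (LiveBLAzer B/G substrate, 2 h, room temperature) in GeneBLAzer FXR-UAS-bla HEK 293T cells. Compounds were co-dosed with 50 uM chenodeoxycholic acid (final) and incubated 16 h at 37 °C.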

[20] = target: Bile acid receptor (Homo sapiens) (UniProt Q96RI1); assay: qHTS assay to identify small molecule agonists of the farnesoid-X-receptor (FXR) signaling pathway (AID 743220; active means well fitted activation curve with a large enough effect in the signal ratio in the repeat runs, not every such curve was filed as active; the % refers to the signal ratio)
In short: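 FXR-UAS-bla HEK 293T cells carrying a UAS-driven beta-lactamase reporter were plated for 5 h at 37C/5% CO2, then exposed to DMSO-dissolved Tox21 10K compounds for 16 h at 37C. A LiveBLAzer B/G FRET substrate was loaded for 2 h at room temperature before fluorescence reading.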

Measured: Potency

Chain of Vitamin D3 receptor (Homo sapiens) (P11473 whole entry, looked up): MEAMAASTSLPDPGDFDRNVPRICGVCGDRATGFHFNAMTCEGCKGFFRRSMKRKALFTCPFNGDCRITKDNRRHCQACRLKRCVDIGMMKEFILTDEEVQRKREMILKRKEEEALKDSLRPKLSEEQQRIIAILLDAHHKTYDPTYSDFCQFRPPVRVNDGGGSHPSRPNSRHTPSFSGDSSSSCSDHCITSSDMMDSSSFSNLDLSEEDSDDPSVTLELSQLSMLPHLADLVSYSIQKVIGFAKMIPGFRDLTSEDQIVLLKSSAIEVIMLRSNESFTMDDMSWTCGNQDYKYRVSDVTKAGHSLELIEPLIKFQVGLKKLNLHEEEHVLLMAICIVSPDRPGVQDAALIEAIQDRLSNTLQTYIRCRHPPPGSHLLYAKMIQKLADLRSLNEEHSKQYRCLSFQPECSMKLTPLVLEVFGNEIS
Chain of Peroxisome proliferator-activated receptor delta (Homo sapiens) (Q03181 whole entry, looked up): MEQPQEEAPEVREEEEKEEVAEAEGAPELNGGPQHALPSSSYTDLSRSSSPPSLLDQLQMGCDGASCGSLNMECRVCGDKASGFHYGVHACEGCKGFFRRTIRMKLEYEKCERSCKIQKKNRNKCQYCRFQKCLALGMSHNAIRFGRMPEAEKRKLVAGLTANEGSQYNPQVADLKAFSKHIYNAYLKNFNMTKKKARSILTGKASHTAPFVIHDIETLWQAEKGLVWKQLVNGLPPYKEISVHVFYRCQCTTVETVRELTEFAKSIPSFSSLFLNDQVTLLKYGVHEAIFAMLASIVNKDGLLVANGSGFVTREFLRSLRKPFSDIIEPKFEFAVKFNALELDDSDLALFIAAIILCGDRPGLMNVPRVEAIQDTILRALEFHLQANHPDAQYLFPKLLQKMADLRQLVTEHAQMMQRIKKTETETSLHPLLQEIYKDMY
Chain of Aryl hydrocarbon receptor (Homo sapiens) (P35869 whole entry, looked up): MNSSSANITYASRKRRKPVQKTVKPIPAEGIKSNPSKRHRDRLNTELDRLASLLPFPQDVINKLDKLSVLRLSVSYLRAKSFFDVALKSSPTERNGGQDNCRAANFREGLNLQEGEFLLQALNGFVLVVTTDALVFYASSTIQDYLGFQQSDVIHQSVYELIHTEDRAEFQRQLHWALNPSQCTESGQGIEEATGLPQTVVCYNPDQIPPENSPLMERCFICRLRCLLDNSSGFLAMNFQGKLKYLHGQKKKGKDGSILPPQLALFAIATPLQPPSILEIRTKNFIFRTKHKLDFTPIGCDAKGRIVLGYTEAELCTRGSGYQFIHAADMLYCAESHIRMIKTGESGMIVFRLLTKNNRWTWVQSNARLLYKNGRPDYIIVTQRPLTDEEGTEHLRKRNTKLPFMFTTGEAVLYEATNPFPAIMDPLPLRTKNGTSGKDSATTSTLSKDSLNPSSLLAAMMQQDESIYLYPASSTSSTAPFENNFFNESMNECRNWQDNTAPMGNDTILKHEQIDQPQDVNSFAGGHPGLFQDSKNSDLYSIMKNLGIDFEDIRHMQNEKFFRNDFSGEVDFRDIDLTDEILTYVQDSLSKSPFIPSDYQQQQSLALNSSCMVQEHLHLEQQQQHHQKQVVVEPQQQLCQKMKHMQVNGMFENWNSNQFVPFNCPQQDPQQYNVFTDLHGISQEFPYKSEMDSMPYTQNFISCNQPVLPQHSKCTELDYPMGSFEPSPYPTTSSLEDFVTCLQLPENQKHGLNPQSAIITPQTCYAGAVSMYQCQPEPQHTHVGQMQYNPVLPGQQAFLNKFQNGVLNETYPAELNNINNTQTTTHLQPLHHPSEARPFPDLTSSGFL
Chain of Bile acid receptor (Homo sapiens) (Q96RI1 whole entry, looked up): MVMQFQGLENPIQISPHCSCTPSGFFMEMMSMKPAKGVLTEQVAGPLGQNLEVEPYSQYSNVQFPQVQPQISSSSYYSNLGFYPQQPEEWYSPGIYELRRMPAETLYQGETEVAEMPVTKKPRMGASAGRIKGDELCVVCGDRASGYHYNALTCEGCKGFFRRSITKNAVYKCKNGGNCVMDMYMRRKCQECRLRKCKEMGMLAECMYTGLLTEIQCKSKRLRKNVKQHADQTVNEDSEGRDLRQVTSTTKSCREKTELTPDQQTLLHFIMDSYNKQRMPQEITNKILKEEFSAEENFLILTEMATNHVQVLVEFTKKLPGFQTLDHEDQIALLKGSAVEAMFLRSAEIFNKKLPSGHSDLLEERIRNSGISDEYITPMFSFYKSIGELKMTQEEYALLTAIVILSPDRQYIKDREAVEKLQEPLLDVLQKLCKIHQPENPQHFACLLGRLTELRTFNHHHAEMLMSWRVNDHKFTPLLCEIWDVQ
Chain of Peroxisome proliferator-activated receptor gamma (Homo sapiens) (P37231 whole entry, looked up): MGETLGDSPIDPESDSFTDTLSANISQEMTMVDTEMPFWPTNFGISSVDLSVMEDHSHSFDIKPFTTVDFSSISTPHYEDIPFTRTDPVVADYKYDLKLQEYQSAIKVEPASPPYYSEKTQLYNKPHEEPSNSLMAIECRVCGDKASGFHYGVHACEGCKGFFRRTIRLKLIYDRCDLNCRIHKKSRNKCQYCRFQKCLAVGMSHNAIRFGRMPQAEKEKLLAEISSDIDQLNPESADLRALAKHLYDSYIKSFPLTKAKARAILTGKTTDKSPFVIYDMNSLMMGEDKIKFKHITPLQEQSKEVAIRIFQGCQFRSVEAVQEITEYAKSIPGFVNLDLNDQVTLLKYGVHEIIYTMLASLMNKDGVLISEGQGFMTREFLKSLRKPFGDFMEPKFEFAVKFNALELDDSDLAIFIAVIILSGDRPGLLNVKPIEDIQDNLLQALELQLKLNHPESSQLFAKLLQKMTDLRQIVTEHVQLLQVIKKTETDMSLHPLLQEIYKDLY

CCOC(=S)SSC(=S)OCC
not listed: [17] | [18] | [19] | [20]
inactive: all other assays above

CC(C)c1ccccc1C(C)C
not listed: [9] | [13] | [19] | [20]
inactive: all other assays above

CCN(CC)C(C)=O
not listed: [13] | [15] | [16] | [18] | [19] | [20]
inactive: all other assays above

O=C1CCCCCO1
not listed: [8] | [11] | [13] | [19] | [20]
inactive: all other assays above

CC(C)(C)c1cc(CCC(=O)OCC(COC(=O)CCc2cc(C(C)(C)C)c(O)c(C(C)(C)C)c2)(COC(=O)CCc2cc(C(C)(C)C)c(O)c(C(C)(C)C)c2)COC(=O)CCc2cc(C(C)(C)C)c(O)c(C(C)(C)C)c2)cc(C(C)(C)C)c1O
not listed: [16]
inactive: all other assays above

N#CCc1cccc(C(F)(F)F)c1
not listed: [15] | [16]
inactive: all other assays above

CCCC[C@H]1CN(CC2CCOCC2)C(=O)OC12CCN(C1(C)CCN(C(=O)c3c(C)ncnc3C)CC1)CC2
not listed: [9] | [12] | [15] | [16] | [19] | [20]
inactive: all other assays above

C=Cc1c(C)c2cc3[nH]c(cc4nc(cc5nc(cc1[nH]2)C(C)=C5CCC(=O)O)C(CCC(=O)O)=C4C)c(C)c3C=C
not listed: [7] | [9] | [10] | [13] | [16] | [17] | [19] | [20]
inactive: all other assays above

NCCCN(CCO)CCO
not listed: [7] | [15] | [19] | [20]
inactive: all other assays above
